# Reference: PubChem BioAssay (NCI)
# About 83,000 compounds went through this panel and 20% of them were active in at least one assay; those are over-represented in the sample as a whole.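 Testing used 96-well plates and a 48-hour single-concentration exposure. Example: -40 means 40% of the starting cells died.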 Unmarked numbers belong to inactive results. Activity calls are given as the source filed them. How the source made its calls: active means growth percent below 10; inactive means the rest.
# Tests used:
# Test in all cases: NCI-60 one-dose screen, 48 h (100 = growth as untreated, 0 = no growth, -100 = all killed)
# HT29 colon = conditions: 10 µM unless noted
# SNB-19 CNS = conditions: 10 µM unless noted
# U251 CNS = conditions: 10 µM unless noted
# PC-3 prostate = conditions: 10 µM unless noted
# SK-MEL-5 melanoma = conditions: 10 µM unless noted
# UACC-62 melanoma = conditions: 10 µM unless noted
# LOX IMVI melanoma = conditions: 10 µM unless noted
# SK-MEL-2 melanoma = conditions: 10 µM unless noted
# EKVX NSCLC = conditions: 10 µM unless noted
# SN12C renal = conditions: 10 µM unless noted
# UO-31 renal = conditions: 10 µM unless noted
# TK-10 renal = conditions: 10 µM unless noted
# ACHN renal = conditions: 10 µM unless noted
# CAKI-1 renal = conditions: 10 µM unless noted
# A498 renal = conditions: 10 µM unless noted
# CCRF-CEM leukemia = conditions: 10 µM unless noted
# MOLT-4 leukemia = conditions: 10 µM unless noted
# SNB-75 CNS = conditions: 10 µM
# SK-MEL-28 melanoma = conditions: 10 µM unless noted
Structure (SMILES),growth (HT29 colon),growth (SNB-19 CNS),growth (U251 CNS),growth (PC-3 prostate),growth (SK-MEL-5 melanoma),growth (UACC-62 melanoma),growth (LOX IMVI melanoma),growth (SK-MEL-2 melanoma),growth (EKVX NSCLC),growth (SN12C renal),growth (UO-31 renal),growth (TK-10 renal),growth (ACHN renal),growth (CAKI-1 renal),growth (A498 renal),growth (CCRF-CEM leukemia),growth (MOLT-4 leukemia),growth (SNB-75 CNS),growth (SK-MEL-28 melanoma)
COc1ccc(Nc2[nH]n3c(=O)cc(C)nc3c2C(N)=O)c(OC)c1,92.2%,96%,94.1%,99.7%,98.1%,84%,95.6%,94%,101%,96.6%,87.5%,88.2%,96.8%,90.2%,86.1%,101%,116%,,
COc1ccc(-c2c(-c3cc(OC)c4c(c3)OCO4)noc2N)cc1,,34.4%,16.4%,25.6%,-54.4% (active),32.7%,15.4%,53.4%,44.6%,22.9%,36.1%,54.8%,,38.7%,23.6%,14.1%,4.69% (active),25.9%,58.8%
OCCCCCCNc1ncnc2cc(Cl)ccc12,99%,,96.8%,80.7%,94.1%,102%,88.1%,100%,105%,99.9%,69.7%,94.1%,102%,90.3%,104%,78.2%,84.5%,,116%
COc1ccc(/C=C2\Oc3cc(OCCCN4CCCC4)ccc3C2=O)cc1,17%,,82.7%,85.5%,,100%,13.3%,100%,89.6%,90.4%,73.9%,95.2%,92.6%,91.6%,,52.3%,72.2%,,103%
COc1cc(-c2nn(-c3cccc(NC(=O)c4ccc(Cl)c(C(F)(F)F)c4)c3)cc2-c2ccncc2)ccc1Cl,50.1%,66%,32.5%,18.6%,17.5%,32.8%,32.2%,18.9%,,57.3%,37.1%,69.5%,39.1%,61.1%,11.8%,12.4%,20.3%,,41.6%
COc1cc(NC(N)=NCCC(C)(C)Oc2ccc(C(F)(F)F)cc2)ncc1C#N,-79.4% (active),27.8%,-98.2% (active),13.4%,-95.8% (active),-51.8% (active),-97.2% (active),-38.5% (active),27.1%,-90.3% (active),-23.5% (active),-74.2% (active),2.74% (active),51.6%,42.8%,-13.8% (active),-20.8% (active),,
O=C(/C=C/c1ccccc1)c1cccc(O)c1,32.3%,,61.9%,103%,107%,,81.7%,115%,108%,,72.6%,109%,,93.6%,114%,,86.7%,,104%
COc1ccc(S(=O)(=O)Nc2cc(/C=C\c3cc(OC)c(OC)c(OC)c3)cc(OC)c2OC)cc1,2.32% (active),,5.4% (active),6.4% (active),-6.88% (active),46%,21.5%,18.3%,,23.3%,21%,64.9%,26.4%,22.9%,-11.5% (active),13.7%,,,67.8%
Cc1ccc(-c2nc(C#N)c(S(=O)(=O)n3nc(-c4ccccc4)cc3N)o2)cc1,56%,93.7%,96.7%,101%,99.8%,94.3%,28%,99.4%,99%,90.2%,92%,18.1%,25.3%,-41.1% (active),126%,4.2% (active),1.21% (active),,108%
Cc1nc2ncccc2nc1Nc1ccc(S(=O)(=O)Nc2cncs2)cc1,101%,111%,97.7%,86.6%,101%,88.8%,83.5%,103%,88.2%,82.7%,58.8%,101%,99.7%,84.1%,118%,100%,99.4%,,110%
O=C(Nc1cccc(-n2cc(-c3ccncc3)c(-c3ccc(Cl)c(O)c3)n2)c1)c1ccccc1,53.5%,99.7%,75.4%,50.3%,59.4%,68.3%,68.5%,67.9%,,79.3%,83.1%,109%,53.2%,90.3%,72.3%,67.5%,69.5%,,48.1%
CCN1CCN(CC(=O)N2c3cccc4cccc(c34)N(C(=O)CN3CCN(CC)CC3)C2c2cn(-c3ccccc3)nc2-c2cccc([N+](=O)[O-])c2)CC1,-41.5% (active),8% (active),-82.1% (active),21.6%,-92.5% (active),-82.4% (active),-82.1% (active),-9.31% (active),36.5%,-53% (active),-26.1% (active),-41.4% (active),-43.6% (active),-5.5% (active),74.7%,-33.6% (active),-33.7% (active),,-87.6% (active)
